Data as given in PubChem BioAssay (NCATS).
Records with an inconclusive call do not appear. Active and inactive are the calls of the source. Unless noted, the call rests on the fitted dose curve; in most records, active means well fitted curve in the direction sought with a large enough effect; inconclusive means small, poorly fitted or top-dose-only effect, or another doubt; inactive means no such curve, though single readings can be large; an effect the other way counts as inactive or inconclusive.

Experiments:
[1] = biological target: Lysosomal acid glucosylceramidase (Homo sapiens) (UniProt P04062); test: Glucocerebrosidase-p2 (AID 348; in the data active means potency below about 10 µM; further: potency means the concentration at half of the fitted maximal effect); conditions: purified GBA, blue fluorogenic substrate, 40 min
Sequence of Lysosomal acid glucosylceramidase (Homo sapiens) (P04062 whole entry, looked up): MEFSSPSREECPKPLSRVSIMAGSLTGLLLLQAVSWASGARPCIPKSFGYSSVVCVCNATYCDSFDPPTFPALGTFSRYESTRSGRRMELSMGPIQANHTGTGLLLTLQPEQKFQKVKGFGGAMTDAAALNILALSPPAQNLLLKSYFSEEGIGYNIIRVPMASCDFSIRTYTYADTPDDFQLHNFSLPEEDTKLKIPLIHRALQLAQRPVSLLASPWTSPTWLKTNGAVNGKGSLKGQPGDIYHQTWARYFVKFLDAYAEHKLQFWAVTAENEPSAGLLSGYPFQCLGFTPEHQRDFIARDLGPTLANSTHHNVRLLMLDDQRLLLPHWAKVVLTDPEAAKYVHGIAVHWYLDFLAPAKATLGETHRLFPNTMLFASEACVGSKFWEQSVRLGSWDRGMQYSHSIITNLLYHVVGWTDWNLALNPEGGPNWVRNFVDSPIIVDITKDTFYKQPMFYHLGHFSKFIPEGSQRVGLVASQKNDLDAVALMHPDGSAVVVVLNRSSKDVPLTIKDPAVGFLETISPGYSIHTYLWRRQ
How it was run: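 Normal human glucocerebrosidase (0.2 nM) with blue fluorogenic substrate (80 uM final) in citrate/phosphate pH 5.9 with 10mM sodium taurocholate, 0.01% tween-20; 40 min RT, NaOH/glycine stop; fluorescence Ex 365/Em 440; AC50 from a titration from 0.6 nM upwards.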

[2] = AP1 Signaling Pathway (AID 357; active means well fitted curve in either direction with a large enough effect, not every such curve was filed as active;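 further: ME-180 reporter cells stimulated with EGF at its EC50 level; on the % scale 0 is the no-effect control and ±100 the full control effect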); conditions: ME-180 AP-1-bla reporter, EGF-induced, beta-lactamase ratio, 5 h; at 7.69 µM (top of the series) unless noted
How it was run: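 Read-out was the 460nm/530nm emission ratio (excitation 405nm) after CCF4 loading for 2.5 hours at room temperature. Cells carried an AP-1-driven beta-lactamase reporter, were stimulated with EC50 EGF plus compound for 5 hours, and AC50 values came from titrations.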

[3] = biological target: Cytochrome P450 1A2 (Homo sapiens) (UniProt P05177); test: p450-cyp1a2 (AID 410; calls by dose curve; further: potency means the concentration at half of the fitted maximal effect;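 on activity change, negative = inhibition: -100% = full effect of reference inhibitor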)
Sequence of Cytochrome P450 1A2 (Homo sapiens) (P05177 whole entry, looked up): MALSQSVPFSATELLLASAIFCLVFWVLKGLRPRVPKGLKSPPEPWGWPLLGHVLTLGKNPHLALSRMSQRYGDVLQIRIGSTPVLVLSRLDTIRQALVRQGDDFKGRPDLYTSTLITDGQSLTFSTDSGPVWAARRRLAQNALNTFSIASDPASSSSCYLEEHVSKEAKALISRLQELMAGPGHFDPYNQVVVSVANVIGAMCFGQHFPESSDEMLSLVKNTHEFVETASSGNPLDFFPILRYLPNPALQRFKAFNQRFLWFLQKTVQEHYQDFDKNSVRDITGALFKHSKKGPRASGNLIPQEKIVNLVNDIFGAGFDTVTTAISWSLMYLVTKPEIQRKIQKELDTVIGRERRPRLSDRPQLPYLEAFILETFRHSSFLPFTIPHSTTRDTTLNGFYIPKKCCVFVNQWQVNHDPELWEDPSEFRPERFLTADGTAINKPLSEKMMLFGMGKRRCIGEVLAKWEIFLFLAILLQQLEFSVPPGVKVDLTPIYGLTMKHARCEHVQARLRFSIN
How it was run: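 O-Demethylation of luciferin 6' methyl ether by human CYP1A2 is monitored as luciferase luminescence. Substrate sits at Km (100uM); enzyme is 20nM. Values are scaled to 57 uM furafylline as maximal inhibition.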

[4] = NFAT Signaling Pathway (AID 444; active means well fitted curve in either direction with a large enough effect, not every such curve was filed as active;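 further: carbachol stimulus at about its EC50 of 1 µM final; on the % scale 0 is the no-effect control and ±100 the full control effect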); conditions: Jurkat NFAT-bla M1, carbachol, beta-lactamase ratio, 5 h; at 7.69 µM (top of the series) unless noted
How it was run: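 Read-out: CCF4 FRET ratio (460 nm/530 nm) after 1 h RT dye loading, used for %activity and AC50 from titration series. Cells: Jurkat NFAT-β-lactamase/M1 line, treated with compound plus 1 uM carbachol for 5 h, 37 °C.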

[5] = Stat Signaling Pathway (AID 446; active means well fitted curve in either direction with a large enough effect, not every such curve was filed as active;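 further: ME-180 cervical cancer cells given 40 pM IL-6 alongside compound; SIE-controlled beta-lactamase reporter measured as 460/530 nm FRET emission ratio; on the % scale 0 is the no-effect control and ±100 the full control effect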); conditions: ME-180 (cervical carcinoma) SIE beta-lactamase reporter, IL-6 stimulated, 5 h; at 7.69 µM (top of the series) unless noted
How it was run: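 Overnight-plated ME-180 cells bearing a STAT Inducible Element beta-lactamase reporter; 5 h co-exposure to compound and 40 pM IL-6; values normalized to 300 pM IL-6 and 125 nM JAK inhibitor controls.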

[6] = biological target: Glucocorticoid receptor (Homo sapiens) (UniProt P04150); test: GR-GFP Redistribution (AID 450;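 active means compounds whose dose series gives a full or clear partial fitted curve of increased nuclear translocation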; further: potency means the concentration at half of the fitted maximal effect); conditions: U2OS GR-GFP nuclear translocation, laser cytometry, 2 h
Sequence of Glucocorticoid receptor (Homo sapiens) (P04150 whole entry, looked up, the tested form may be a part): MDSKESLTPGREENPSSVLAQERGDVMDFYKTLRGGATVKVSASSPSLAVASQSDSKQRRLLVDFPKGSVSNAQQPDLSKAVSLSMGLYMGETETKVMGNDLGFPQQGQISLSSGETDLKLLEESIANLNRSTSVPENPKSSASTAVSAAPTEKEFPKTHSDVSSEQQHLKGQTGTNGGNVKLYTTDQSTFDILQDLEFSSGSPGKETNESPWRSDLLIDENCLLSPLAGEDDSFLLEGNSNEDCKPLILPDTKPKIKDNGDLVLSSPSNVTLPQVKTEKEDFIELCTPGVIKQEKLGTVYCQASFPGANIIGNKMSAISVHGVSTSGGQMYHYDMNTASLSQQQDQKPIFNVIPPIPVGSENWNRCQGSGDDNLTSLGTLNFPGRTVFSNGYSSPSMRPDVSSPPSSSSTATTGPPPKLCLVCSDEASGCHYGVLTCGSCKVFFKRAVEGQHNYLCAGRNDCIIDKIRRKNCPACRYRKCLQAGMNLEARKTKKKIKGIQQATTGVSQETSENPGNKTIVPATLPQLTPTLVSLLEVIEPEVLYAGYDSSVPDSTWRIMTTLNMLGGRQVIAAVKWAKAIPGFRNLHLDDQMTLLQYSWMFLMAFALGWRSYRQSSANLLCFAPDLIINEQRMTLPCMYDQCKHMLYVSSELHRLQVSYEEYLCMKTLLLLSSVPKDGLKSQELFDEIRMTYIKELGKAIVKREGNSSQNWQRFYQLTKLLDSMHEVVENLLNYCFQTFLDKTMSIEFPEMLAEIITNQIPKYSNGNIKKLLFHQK

[7] = biological target: Glucocorticoid receptor (Homo sapiens) (UniProt P04150); test: GR-EFC Redistribution (AID 451; calls by dose curve; further: potency means the concentration at half of the fitted maximal effect); conditions: CHO-K1 GR-EFC translocation, beta-gal luminescence, 2 h
How it was run: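 Translocation of GR-ED fusion to nuclear EA restores b-gal, read by luminescence after 1 h room-temperature detection. Engineered CHO-K1 biosensor cells, 1,000/well, exposed 2 h at 37 C to titrations up to 46 uM final.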

[8] = biological target: Mitogen-activated protein kinase 10 (Mus musculus) (UniProt Q61831); test: JNK3 AlphaScreen Assay (AID 530; active means well fitted curve in either direction with a large enough effect, not every such curve was filed as active;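 further: kinase came from lysate of stimulated human HepG2 cells; signal reports phosphorylation of biotinylated GST-cJun 1-79 at Ser73 with 10 µM ATP; on the % scale 0 is the no-effect control and ±100 the full control effect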)
How it was run: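 qHTS titrations with 15 min compound pre-incubation before adding ATP (10 uM final). Read-out: AlphaScreen of Ser73-phosphorylated biotin-GST-cJun using HepG2 lysate JNK3 activated by IL-1β and TNFα.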

[9] = biological target: 3',5'-cyclic-AMP phosphodiesterase 4B (Homo sapiens) (UniProt Q07343); test: qHTS Assay for Inhibitors of PDE-IV (AID 607; active means well fitted activation curve with a large enough effect in the main read-out, with a control signal flat, not every such curve was filed as active; further: % of control where 0% means no effect)
Sequence of 3',5'-cyclic-AMP phosphodiesterase 4B (Homo sapiens) (Q07343 whole entry, looked up): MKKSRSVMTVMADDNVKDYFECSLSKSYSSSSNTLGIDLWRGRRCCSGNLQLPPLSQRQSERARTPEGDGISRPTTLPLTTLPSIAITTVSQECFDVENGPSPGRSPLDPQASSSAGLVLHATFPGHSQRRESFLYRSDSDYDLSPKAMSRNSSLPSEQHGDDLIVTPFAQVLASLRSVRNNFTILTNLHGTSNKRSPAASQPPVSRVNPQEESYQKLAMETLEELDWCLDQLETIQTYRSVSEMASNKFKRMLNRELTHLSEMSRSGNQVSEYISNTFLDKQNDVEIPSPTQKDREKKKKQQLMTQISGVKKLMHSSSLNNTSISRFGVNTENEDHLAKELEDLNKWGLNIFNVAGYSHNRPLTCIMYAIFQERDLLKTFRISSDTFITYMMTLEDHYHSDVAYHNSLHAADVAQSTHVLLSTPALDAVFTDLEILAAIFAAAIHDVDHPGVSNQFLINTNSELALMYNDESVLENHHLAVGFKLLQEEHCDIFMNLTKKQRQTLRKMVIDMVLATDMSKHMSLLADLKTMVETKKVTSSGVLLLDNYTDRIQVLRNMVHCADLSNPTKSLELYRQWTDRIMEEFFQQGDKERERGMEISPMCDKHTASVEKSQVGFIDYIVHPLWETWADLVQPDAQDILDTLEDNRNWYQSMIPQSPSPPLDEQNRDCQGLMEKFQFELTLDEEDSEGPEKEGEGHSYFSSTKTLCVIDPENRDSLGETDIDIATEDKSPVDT
How it was run: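 Live HEK293 cells with a modified cyclic nucleotide-gated (CNG) channel report intracellular cAMP via membrane-potential dye fluorescence (ex 535/em 590 nm). Endogenous PDE-IV was targeted. Compounds were tested at up to 22.9 uM final; RO 20-1724 100 uM served as control.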

[10] = biological target: Cytochrome P450 3A4 (Homo sapiens) (UniProt P08684); test: qHTS Assay for Activators of Cytochrome P450 3A4 (AID 885); further: nearly all actives have a fitted effect of over 65% in size
Sequence of Cytochrome P450 3A4 (Homo sapiens) (P08684 whole entry, looked up): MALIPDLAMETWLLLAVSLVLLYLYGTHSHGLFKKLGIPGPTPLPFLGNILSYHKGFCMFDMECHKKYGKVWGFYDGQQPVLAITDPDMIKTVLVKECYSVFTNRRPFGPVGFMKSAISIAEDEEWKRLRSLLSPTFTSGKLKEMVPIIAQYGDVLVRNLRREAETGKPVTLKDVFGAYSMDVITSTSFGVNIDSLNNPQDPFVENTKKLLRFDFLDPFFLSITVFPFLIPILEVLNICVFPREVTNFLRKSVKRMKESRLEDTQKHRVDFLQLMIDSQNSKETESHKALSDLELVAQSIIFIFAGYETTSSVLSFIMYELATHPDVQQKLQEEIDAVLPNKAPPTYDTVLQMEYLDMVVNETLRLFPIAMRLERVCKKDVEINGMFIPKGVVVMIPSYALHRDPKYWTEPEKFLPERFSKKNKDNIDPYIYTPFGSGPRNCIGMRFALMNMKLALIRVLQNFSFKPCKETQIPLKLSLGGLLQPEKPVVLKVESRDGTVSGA
How it was run: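 Using 20nM recombinant human CYP3A4 in potassium phosphate (200mM), substrate Luciferin-PPXE at 25uM, luminescent luciferin detection followed a 60-min RT NADPH reaction; data scaled to 57 uM ketoconazole.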

[11] = qHTS Assay for Lipid Storage Modulators (AID 1519; calls by dose curve); conditions: Drosophila S3 cells, BODIPY lipid droplet/cell ratio, laser cytometry, cells loaded with oleic acid; for activity change, negative = inhibition: at 57.5 µM (top of the series)
How it was run: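 Cells seeded at 5,000 per well were treated with compounds over a concentration series and loaded with oleic acid (400 uM, as added). Lipid droplet fluorescence (488 nm excitation, 500-530 nm channel) was read by laser-scanning cytometry and normalized to 20 uM Triacsin C.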

[12] = biological target: Dual specificity protein kinase CLK4 (Homo sapiens) (UniProt Q9HAZ1); test: qHTS Assay for Inhibitors of CDC-like Kinase 4 (Kinase-Glo Assay) (AID 1770); further: on the % scale 0 is the no-effect control and ±100 the full control effect; nearly all actives have a fitted effect of over 65% in size
Sequence of Dual specificity protein kinase CLK4 (Homo sapiens) (Q9HAZ1 whole entry, looked up): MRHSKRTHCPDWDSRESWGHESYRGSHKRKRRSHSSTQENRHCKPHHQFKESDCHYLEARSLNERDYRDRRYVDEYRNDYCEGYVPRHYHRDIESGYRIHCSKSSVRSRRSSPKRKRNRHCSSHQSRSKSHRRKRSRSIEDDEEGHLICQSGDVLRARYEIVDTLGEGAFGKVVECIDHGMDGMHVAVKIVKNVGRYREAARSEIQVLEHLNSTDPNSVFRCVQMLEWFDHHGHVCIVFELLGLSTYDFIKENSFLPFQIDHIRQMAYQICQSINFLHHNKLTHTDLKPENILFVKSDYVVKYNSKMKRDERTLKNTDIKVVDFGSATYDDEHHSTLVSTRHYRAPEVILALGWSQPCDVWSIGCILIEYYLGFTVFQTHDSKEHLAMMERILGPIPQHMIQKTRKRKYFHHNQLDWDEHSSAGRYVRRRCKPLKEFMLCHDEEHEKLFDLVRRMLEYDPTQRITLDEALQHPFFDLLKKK
How it was run: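 Readout: Kinase-Glo luminescence from ATP left after a 4.5 h room-temperature reaction of 25 nM Clk4 with 100 uM RS peptide and 1 uM ATP (final). Buffer: 25 mM Tris pH 7.5, 10 mM MgCl2.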

[13] = biological target: Dual specificity protein kinase CLK4 (Homo sapiens) (UniProt Q9HAZ1); test: qHTS Assay for Inhibitors of CDC-like Kinase 4 (ADP-Glo Assay) (AID 1771); further: on the % scale 0 is the no-effect control and ±100 the full control effect; nearly all actives have a fitted effect of over 70% in size
How it was run: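 Compounds are pin-transferred onto substrate mix (100 uM RS peptide, 1 uM ATP), then 25 nM Clk4 is added. After 1 hr at room temperature, ADP-Glo reagent runs 45 min, detection reagent 30 min, then luminescence is read.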

[14] = biological target: Dual specificity protein kinase CLK4 (Homo sapiens) (UniProt Q9HAZ1); test: qHTS Assay for Inhibitors of CDC-like Kinase 4 (ADP-FP Assay) (AID 1795);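 further: recombinant human CLK4 phosphorylating RS repeat peptide at 1 µM ATP; on the % scale 0 is the no-effect control and ±100 the full control effect; nearly all actives have a fitted effect of over 60% in size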
How it was run: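 FP readout: Orange Transcreener ADP2 tracer (4 nM) plus ADP antibody, read after 30 min at room temperature. Kinase step: 6.25 nM Clk4, 100 uM RS peptide, 1 uM ATP, pH 7.5, 1 h.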

[15] = biological target: Ubiquitin carboxyl-terminal hydrolase 1 (Homo sapiens) (UniProt O94782); test: Inhibitors of USP1/UAF1: Pilot qHTS (AID 504865);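 further: rhodamine fluorescence freed from ubiquitin-rhodamine substrate followed over time; top concentration of the series differs between compounds; on the % scale 0 is the no-effect control and ±100 the full control effect; nearly all actives have a fitted effect of over 35% in size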
Sequence of Ubiquitin carboxyl-terminal hydrolase 1 (Homo sapiens) (O94782 whole entry, looked up): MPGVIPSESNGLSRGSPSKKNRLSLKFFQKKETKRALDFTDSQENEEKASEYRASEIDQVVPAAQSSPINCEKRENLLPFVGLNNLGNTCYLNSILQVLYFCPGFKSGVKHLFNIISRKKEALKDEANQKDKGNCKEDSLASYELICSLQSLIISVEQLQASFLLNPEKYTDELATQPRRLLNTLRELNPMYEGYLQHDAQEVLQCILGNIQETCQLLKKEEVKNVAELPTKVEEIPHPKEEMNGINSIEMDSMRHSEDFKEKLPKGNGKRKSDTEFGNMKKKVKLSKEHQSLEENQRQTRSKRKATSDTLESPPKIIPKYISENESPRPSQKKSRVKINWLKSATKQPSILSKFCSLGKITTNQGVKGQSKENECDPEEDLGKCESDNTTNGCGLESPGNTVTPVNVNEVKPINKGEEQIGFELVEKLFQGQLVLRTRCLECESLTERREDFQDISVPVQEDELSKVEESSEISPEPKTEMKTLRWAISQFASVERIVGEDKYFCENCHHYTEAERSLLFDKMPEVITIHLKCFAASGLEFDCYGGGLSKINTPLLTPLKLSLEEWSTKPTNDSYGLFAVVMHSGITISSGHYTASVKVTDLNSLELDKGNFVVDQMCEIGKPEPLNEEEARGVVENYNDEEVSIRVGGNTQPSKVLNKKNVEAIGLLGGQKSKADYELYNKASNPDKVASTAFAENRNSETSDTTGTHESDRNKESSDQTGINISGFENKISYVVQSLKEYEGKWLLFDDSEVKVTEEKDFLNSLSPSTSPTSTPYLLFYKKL
How it was run: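 1nM USP1/UAF1 + cpd, 15 min RT; start w/ Ub-Rho 150nM final; kinetic FL 480/540 nm, 6 reads q60 s. Buffer 50mM HEPES pH 7.8, 0.5mM EDTA, 1mM TCEP, 0.01% Tween-20, 0.1 mg/ml BSA.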

[16] = measured here: cell count channel max response
[17] = measured here: lipid channel max response

CN1CCN(c2ncc3nc(-c4cn(C)c5ccccc45)c(=O)n(C)c3n2)CC1
7.8%: max response [11, 17]
7.27%: max response [11, 16]
active: Potency [3] 31.6 µM
inactive: Potency [1] > 11.4 µM | activity change, negative = inhibition [2] -20.2% | activity change, negative = inhibition [4] 11.3% | activity, negative = inhibition [5] 12.5% | Potency [6] > 9.22 µM | Potency [7] > 46 µM | Potency [8] | Potency [9] | Potency [10] | activity change, negative = inhibition [11] 2.17% | Potency [12] | Potency [13] | Potency [14] | Potency [15]

COc1ccc(-n2c(=O)c(CCc3ccccc3)nc3cnc(N4CCN(C)CC4)nc32)cc1
inactive: Potency [1] > 11.4 µM | activity change, negative = inhibition [2] -22.3% | Potency [3] | activity change, negative = inhibition [4] -24% | activity, negative = inhibition [5] -10.4% | Potency [6] > 9.22 µM | Potency [7] > 46 µM | Potency [8] | Potency [9] | Potency [10] | activity change, negative = inhibition [11] 2.13% | Potency [12] | Potency [13] | Potency [14] | Potency [15]
12.7%: max response [11, 16]
12.5%: max response [11, 17]
